“And” between values parts separate entries of the source, which are not always exact repeats. Equal values may be shown once. Records with an inconclusive call do not appear. The source made the active and inactive calls. Unless noted, calls come from the whole dose curve; as a rule, active = well fitted curve in the direction sought with a large enough effect; inconclusive = small, poorly fitted or top-dose-only effect, or another doubt; inactive = no such curve, though single readings can be large; an effect the other way counts as inactive or inconclusive.
Legend:
[1] = Cell Viability - Mesenchymal (AID 546); details: mesenchymal cells viability, qHTS; series mostly up to 91.7 µM;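 note: cells exposed to compound for 40 hours before reading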
Procedure, shortened: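 Human kidney mesenchymal cells from normal renal glomeruli, 1000 cells/well, rested 5 hr at 37 °C, then treated 40 hr at 37 °C in complete medium. Cellular ATP read by CellTiter-Glo luminescence; AC50 from Hill-equation fits.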

[2] = Cellular Toxicity (caspase-3) HepG2 (AID 654); details: HepG2 caspase-3 activation, luminescence, 0% = DMSO only, 100% = tamoxifen; series mostly up to 92.2 µM;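 note: cells exposed to compound for 16 hours before reading; 0% = DMSO alone and 100% = caspase signal from 100 µM tamoxifen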
Procedure, shortened: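 Cells plated 5 hr at 37 °C, compound added, incubated 16 hr at 37 °C. Caspase-Glo 3/7 reagent followed, 20 min at room temperature, then luminescence read. Activation scored as signal increase; AC50 from Hill fit.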

[3] = Cellular Toxicity (caspase-3) Jurkat (AID 655); details: Jurkat caspase-3 activation, luminescence, DMSO = 0%, tamoxifen = 100%; series mostly up to 92.2 µM;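 note: cells exposed to compound for 16 h at 37 °C before reading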
Procedure, shortened: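 Caspase 3/7 activation is scored as increased luminescence in Jurkat cells cultured with compound for 16 hours in complete medium. AC50 values come from Hill fits of qHTS concentration-response data normalized to DMSO and 100 uM tamoxifen controls.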

[4] = Cellular Toxicity (caspase-3) HUV-EC-C (AID 656); details: HUV-EC-C cells, caspase-3 activation (apoptosis), vehicle = 0, 100 µM tamoxifen = 100%; series mostly up to 92.2 µM
Procedure, shortened: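 Read-out: luminescence proportional to caspase 3/7 activity, measured 20 min after adding Caspase-Glo 3/7 reagent. Cells (HUV-EC-C) had received compound for 16 hr at 37°C. Increases relative to DMSO and 100 uM tamoxifen gave concentration-response AC50 values.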

[5] = Cellular Toxicity (caspase-3) SHSY5Y (AID 657); details: SH-SY5Y caspase-3 activation, DMSO zero, 10 µM staurosporine = 100%; series mostly up to 91.7 µM
Procedure, shortened: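 Cells plated and incubated 5 h at 37 °C, dosed over a concentration range, incubated 16 h, then given Caspase-Glo 3/7 reagent for 1 h at room temperature before luminescence reading. Staurosporine (10 uM) defined full stimulation.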

[6] = Cellular Toxicity (caspase-3) MRC-5 (AID 659); details: MRC-5 cells, luminescence, normalized: DMSO 0%, 10 µM staurosporine 100%; series mostly up to 91.7 µM
Procedure, shortened: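 MRC-5 human normal lung fibroblasts, 1500 cells/well, treated 16 h at 37 °C in complete medium. Caspase 3/7 measured by Caspase-Glo luminescence after 1 h at room temperature. Normalized to DMSO and 10 uM staurosporine; AC50 from Hill fit.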

[7] = Cellular Toxicity (caspase-3) Mesangial (AID 660); details: mesangial cells, normalized: DMSO 0%, 100 µM tamoxifen 100%; series mostly up to 91.7 µM
Procedure, shortened: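 Mesangial cells, 1000/well, 5 h settle at 37 °C; compound 16 h, 37 °C; Caspase-Glo 3/7 reagent 20 min RT; luminescence. Norm.: DMSO = 0%, tamoxifen 100 uM = 100%. AC50, Hill fit.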

[8] = Cellular Toxicity (caspase-3) SK-N-SH (AID 661); details: SK-N-SH caspase-3 activation, qHTS, DMSO as zero, staurosporine as full; series mostly up to 91.7 µM
Procedure, shortened: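 Human neuroblastoma SK-N-SH, 1500 cells/well, 5 hr pre-incubation, then compound 16 hr, 37 °C. Caspase-Glo 3/7 reagent, 1 hr RT, luminescence. Norm. to DMSO/10 uM staurosporine; Hill-fit AC50.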

[9] = Cellular Toxicity (caspase-3) H-4-II-E (AID 663); details: H-4-II-E rat hepatoma, scaled: DMSO 0%, 100 µM tamoxifen 100%; series mostly up to 92.2 µM
Procedure, shortened: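 Rat hepatoma H-4-II-E cells (1500/well) plated 5 hr, then exposed to compound titrations for 16 hr at 37 °C. Caspase-Glo 3/7 luminescence read after 20 min at RT; data normalized to DMSO and 100 uM tamoxifen, AC50 from Hill fits.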

[10] = Cellular Toxicity (caspase-3) Hek293 (AID 664); details: HEK293 caspase-3 activation, DMSO = 0%, 100 µM tamoxifen = 100%; series mostly up to 92.2 µM;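 note: cells exposed to compound for 16 h at 37 °C before readout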
Procedure, shortened: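 Cells plated, 5 hr at 37 °C; compounds added; 16 hr at 37 °C; Caspase-Glo 3/7 reagent, 20 min RT; luminescence read. Activation expressed relative to DMSO and 100 uM tamoxifen, AC50 by Hill model.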

[11] = Cellular Toxicity (caspase-3) N2a (AID 665); details: N2a cells, luminescence, normalized: DMSO 0%, 10 µM staurosporine 100%; series mostly up to 92.2 µM;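 note: compound exposure lasted 16 h at 37 °C before readout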
Procedure, shortened: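 N2a cells, 1500/well, 5 h settle at 37 °C; cpd 16 h, 37 °C; Caspase-Glo 3/7, 1 h RT; luminescence. Norm: DMSO = 0, 10 uM staurosporine = 100%. AC50, Hill fit.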

[12] = Cellular Toxicity (caspase-3) Renal Proximal Tubule (AID 667); details: renal proximal tubule cells; series mostly up to 91.7 µM;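 note: cells exposed to compound for 16 hours at 37 °C before detection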
Procedure, shortened: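 In qHTS format, rat primary proximal tubule cells seeded at 1000 per well are exposed to compounds for 16 hours at 37 °C. An increase in Caspase-Glo 3/7 luminescence indicates caspase activation.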

[13] = MultiTox-Fluor Cytotoxicity Assay - LYMP1-001 - Dead Cells (AID 946); details: LYMP1-001 lymphoblastoid cells, dead-cell protease fluorescence; series mostly up to 92.2 µM;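 note: 0% = DMSO and 100% = tetraoctylammonium bromide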
Procedure, shortened: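 In this qHTS, 15 uM tetraoctylammonium bromide defined 100% and DMSO defined basal activity. Lymphoblastoid cells (LYMP1-001, 2500 per well) received compound for 16 hr at 37 C before a fluorogenic dead-cell substrate readout at 485/520 nm.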

[14] = qHTS assay for small molecule antagonists of peroxisome proliferator-activated receptor delta signaling (AID 588535; active = well fitted inhibition curve with a large enough effect in the signal ratio, with a control signal flat, not every such curve was filed as active; the % refers to the signal ratio;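 for max response: cells co-treated with a PPAR-delta agonist as stimulator during compound exposure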); details: HEK293T PPARd-UAS-bla, beta-lactamase FRET ratio, 18 h; 460 nm channel
Procedure, shortened: (§1)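 Antagonist-mode beta-lactamase reporter (GeneBLAzer PPAR-delta-UAS-bla) in HEK293T cells, 2% charcoal/dextran FBS, 4000 cells/well. Compound titrations, 18 h at 37 C; CCF4 ratio read, IC50 and efficacy from Hill fits.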

[15] = target: Peroxisome proliferator-activated receptor delta (Homo sapiens) (UniProt Q03181); experiment: as above; details: HEK293T PPARd-UAS-bla, beta-lactamase FRET ratio, 18 h; series mostly up to 76.7 µM
Procedure, shortened: as §1

[16] = target: Vitamin D3 receptor (Homo sapiens) (UniProt P11473); experiment: qHTS assay for small molecule antagonists of vitamin D receptor signaling (AID 588541; calls by dose curve;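 note: receptor activated by calcitriol during compound treatment; % is set by controls: 0 for no effect and ±100 for the full control effect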); details: HEK293T VDR-UAS-bla, beta-lactamase ratio, antagonist mode; series mostly up to 76.7 µM
Procedure, shortened: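 VDR-UAS-bla HEK293T cells in 2% charcoal-stripped FBS were stimulated with 1-alpha,25-dihydroxyvitamin D3 (3 nM final) plus compound for 16 h at 37 C. The beta-lactamase CCF4 readout was normalized to 50 nM agonist and DMSO, and Hill fits gave IC50.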

[17] = target: Thyroid hormone receptor beta (Homo sapiens) (UniProt P10828); experiment: qHTS assay for small molecule antagonists of thyroid hormone receptor beta signaling (AID 588547; active = well fitted inhibition curve with a large enough effect in the signal ratio, with a control signal flat, not every such curve was filed as active; the % refers to the signal ratio;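 note: cells stimulated with 0.4 nM T3 agonist during compound exposure; % is set by controls: 0 for no effect and ±100 for the full control effect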); details: TR-UAS-bla HEK293, beta-lactamase ratio, antagonist mode, 18 h
Procedure, shortened: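 TR-UAS-bla GripTite HEK293 cells in 2% charcoal/dextran FBS medium; compounds 0.59 nM to 92 uM with T3 at 0.4nM final, 18 h at 37 C. Beta-lactamase read by CCF4 fluorescence (460/530 nm); Hill fits gave IC50 and efficacy.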

[18] = target: Voltage-gated inwardly rectifying potassium channel KCNH2 (Homo sapiens) (UniProt Q12809); experiment: qHTS Assay for Small Molecule Inhibitors of the Human hERG Channel Activity (AID 588834); details: U2OS BacMam hERG, FluxOR thallium flux fluorescence; series mostly up to 46.1 µM;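 note: top concentration of the series differs between compounds; % is set by controls: 0 for no effect and ±100 for the full control effect; lower thallium flux fluorescence means stronger hERG block; nearly all actives have a fitted effect of over 50% in size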
Procedure, shortened: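 Measured: FluxOR fluorescence after thallium stimulation in U2OS cells transduced with hERG by baculovirus. Compounds pre-incubated around 10 min; medium Opti-MEM with 2% FCS. AC50 from Hill equation.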

[19] = qHTS assay for small molecule agonists of the antioxidant response element (ARE) signaling pathway (AID 651741; active = well fitted activation curve with a large enough effect in the signal ratio; the % refers to the signal ratio; note: % of control where 0% means no effect); details: HepG2 ARE-bla reporter, beta-lactamase FRET ratio, 16 h; series mostly up to 96 µM
Procedure, shortened: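 CellSensor ARE-bla HepG2 cells (2,000/well) carrying ARE-driven beta-lactamase, exposed 16 h at 37 C. LiveBLAzer B/G FRET substrate added for 2 h at room temperature; fluorescence intensity read.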

[20] = target: Nuclear receptor ROR-gamma (Homo sapiens) (UniProt P51449); experiment: qHTS assay for small molecule antagonists of the retinoid-related orphan receptor gamma (ROR-gamma) signaling pathway (AID 651802); details: ROR-gamma antagonist cell reporter assay; series mostly up to 92.2 µM;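 note: CHO cells with doxycycline-induced ROR-gamma expression; luciferase reporter luminescence driven by ROR response element; % is set by controls: 0 for no effect and ±100 for the full control effect; nearly all actives have a fitted effect of over 60% in size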
Procedure, shortened: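 CHO, TET-inducible ROR + RORE-LUC reporter, 1536-well qHTS. Compound pinned, doxycycline added, 16hr 37C/5% CO2. ONE-Glo, 30 min RT, luminescence; signal drop scored as antagonism.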

Sequence of Vitamin D3 receptor (Homo sapiens) (P11473 whole entry, looked up): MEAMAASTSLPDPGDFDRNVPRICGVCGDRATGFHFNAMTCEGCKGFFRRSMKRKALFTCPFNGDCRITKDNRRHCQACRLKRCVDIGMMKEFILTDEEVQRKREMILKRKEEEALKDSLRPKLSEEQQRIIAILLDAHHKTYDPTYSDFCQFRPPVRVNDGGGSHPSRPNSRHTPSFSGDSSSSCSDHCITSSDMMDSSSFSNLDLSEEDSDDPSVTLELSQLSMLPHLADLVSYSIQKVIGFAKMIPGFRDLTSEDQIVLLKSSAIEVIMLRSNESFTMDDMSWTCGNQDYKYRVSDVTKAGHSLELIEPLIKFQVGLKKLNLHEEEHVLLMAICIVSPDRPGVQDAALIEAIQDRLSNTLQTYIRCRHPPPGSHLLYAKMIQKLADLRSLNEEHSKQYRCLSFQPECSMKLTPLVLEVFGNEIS
Sequence of Thyroid hormone receptor beta (Homo sapiens) (P10828 whole entry, looked up): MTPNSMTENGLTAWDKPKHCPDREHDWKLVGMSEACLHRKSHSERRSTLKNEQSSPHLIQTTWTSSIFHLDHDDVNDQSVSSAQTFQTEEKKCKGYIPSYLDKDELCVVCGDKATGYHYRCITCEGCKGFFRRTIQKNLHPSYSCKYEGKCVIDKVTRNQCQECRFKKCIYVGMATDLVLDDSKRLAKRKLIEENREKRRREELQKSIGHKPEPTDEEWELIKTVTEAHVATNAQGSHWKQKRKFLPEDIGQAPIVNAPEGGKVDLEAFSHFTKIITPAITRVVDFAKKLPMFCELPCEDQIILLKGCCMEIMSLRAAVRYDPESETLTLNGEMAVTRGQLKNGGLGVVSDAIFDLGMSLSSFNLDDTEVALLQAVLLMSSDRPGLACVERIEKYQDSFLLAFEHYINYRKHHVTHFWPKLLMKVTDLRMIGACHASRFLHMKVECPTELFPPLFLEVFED
Sequence of Peroxisome proliferator-activated receptor delta (Homo sapiens) (Q03181 whole entry, looked up): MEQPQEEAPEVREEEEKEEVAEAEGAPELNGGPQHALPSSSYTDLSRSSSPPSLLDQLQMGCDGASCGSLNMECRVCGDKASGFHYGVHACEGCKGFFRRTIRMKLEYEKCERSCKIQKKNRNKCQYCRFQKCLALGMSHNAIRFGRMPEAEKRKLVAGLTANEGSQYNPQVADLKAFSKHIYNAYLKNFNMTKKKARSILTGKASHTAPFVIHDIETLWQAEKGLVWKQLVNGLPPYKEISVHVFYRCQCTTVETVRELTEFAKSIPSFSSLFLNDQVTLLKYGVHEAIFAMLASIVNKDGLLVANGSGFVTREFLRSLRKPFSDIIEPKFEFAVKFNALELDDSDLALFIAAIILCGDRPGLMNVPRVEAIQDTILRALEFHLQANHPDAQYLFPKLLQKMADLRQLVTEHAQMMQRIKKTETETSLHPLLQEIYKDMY
Sequence of Voltage-gated inwardly rectifying potassium channel KCNH2 (Homo sapiens) (Q12809 whole entry, looked up): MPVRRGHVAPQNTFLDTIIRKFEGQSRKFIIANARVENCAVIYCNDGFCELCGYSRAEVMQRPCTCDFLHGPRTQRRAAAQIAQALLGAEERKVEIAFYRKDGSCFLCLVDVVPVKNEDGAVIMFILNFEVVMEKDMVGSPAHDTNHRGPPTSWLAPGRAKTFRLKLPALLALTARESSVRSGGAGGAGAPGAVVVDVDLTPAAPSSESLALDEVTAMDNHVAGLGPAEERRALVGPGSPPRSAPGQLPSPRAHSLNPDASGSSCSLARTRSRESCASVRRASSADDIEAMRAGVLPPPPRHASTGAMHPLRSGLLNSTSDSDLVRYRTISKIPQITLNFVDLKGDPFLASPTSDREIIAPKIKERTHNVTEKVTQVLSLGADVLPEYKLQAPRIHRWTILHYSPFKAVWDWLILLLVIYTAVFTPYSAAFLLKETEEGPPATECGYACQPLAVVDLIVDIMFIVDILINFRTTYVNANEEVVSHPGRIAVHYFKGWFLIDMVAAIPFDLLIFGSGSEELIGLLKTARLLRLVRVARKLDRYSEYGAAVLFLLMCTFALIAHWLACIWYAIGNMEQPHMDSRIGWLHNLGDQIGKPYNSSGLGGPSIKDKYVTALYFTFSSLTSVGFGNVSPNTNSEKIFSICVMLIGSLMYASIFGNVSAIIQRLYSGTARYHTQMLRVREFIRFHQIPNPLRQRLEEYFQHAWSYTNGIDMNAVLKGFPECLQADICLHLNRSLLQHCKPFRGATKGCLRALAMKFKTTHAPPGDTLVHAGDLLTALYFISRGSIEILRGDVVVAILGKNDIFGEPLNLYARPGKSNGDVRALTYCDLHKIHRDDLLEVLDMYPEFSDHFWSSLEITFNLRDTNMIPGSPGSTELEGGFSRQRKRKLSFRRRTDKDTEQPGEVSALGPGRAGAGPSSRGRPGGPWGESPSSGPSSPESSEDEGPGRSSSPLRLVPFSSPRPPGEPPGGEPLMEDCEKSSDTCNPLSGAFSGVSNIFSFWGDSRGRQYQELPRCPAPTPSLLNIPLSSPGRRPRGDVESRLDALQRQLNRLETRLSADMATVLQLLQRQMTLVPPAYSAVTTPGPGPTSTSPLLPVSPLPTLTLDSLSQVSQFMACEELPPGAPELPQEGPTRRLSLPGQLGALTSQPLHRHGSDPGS
Sequence of Nuclear receptor ROR-gamma (Homo sapiens) (P51449 whole entry, looked up): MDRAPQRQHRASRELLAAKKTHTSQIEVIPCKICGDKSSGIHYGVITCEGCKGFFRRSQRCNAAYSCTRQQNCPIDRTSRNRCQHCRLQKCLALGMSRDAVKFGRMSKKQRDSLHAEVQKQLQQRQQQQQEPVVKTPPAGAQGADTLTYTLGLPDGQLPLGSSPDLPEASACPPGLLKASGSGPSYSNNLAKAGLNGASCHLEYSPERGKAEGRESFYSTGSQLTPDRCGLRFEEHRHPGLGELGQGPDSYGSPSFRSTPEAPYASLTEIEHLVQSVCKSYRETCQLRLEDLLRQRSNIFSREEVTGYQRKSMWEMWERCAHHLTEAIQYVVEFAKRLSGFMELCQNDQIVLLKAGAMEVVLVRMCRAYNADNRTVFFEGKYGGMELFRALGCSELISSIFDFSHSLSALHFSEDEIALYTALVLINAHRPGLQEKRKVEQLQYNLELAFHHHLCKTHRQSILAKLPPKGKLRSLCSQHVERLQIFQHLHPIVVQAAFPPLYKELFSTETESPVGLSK

CCOc1cc(C=O)ccc1O
inactive: outcome [1] | outcome [2] | outcome [3] | outcome [4] | outcome [5] | outcome [6] | outcome [7] | outcome [8] | outcome [9] | outcome [10] | outcome [11] | outcome [12] | Potency [13] | outcome [15] | outcome [16] | activity change % (negative = inhibition) [17] 6.05% and -14.6% | Potency [18] | Potency [19] | Potency [20]
-4.7%: max response [14]

— PubChem BioAssay (NCATS)
